Growth data for 20 compounds are collected here from PubChem BioAssay (NCI).

Some test systems named below: SK-MEL-2 melanoma; EKVX NSCLC; SN12C renal; UO-31 renal; TK-10 renal; ACHN renal; CAKI-1 renal; A498 renal; CCRF-CEM leukemia; MOLT-4 leukemia.
Holding throughout (experiment): NCI-60 one-dose screen, 48 h (100 = growth as untreated, 0 = no growth, -100 = all killed)
What all share (settings): 10 µM unless noted

This is part of a sample that, as a whole, favours compounds with a hit. Of some 83,000 tested, about 20% had one in any assay.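 Step 1: grow cells in 96-well plates. Step 2: add test compound at a single concentration. Step 3: incubate 48 h. Step 4: record percent growth.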 Unmarked numbers belong to inactive results. Activity calls are given as the source filed them. How the source made its calls: active means growth percent below 10; inactive means the rest.

For `CCCCCCCCCCCCNC(=O)N[C@H](C(=O)N[C@H]1/C=C/OCCNC(=O)/C=C/[C@H](C(C)C)NC1=O)C(C)C`, the growth with SK-MEL-2 melanoma was 66.8%; in the assay with EKVX NSCLC, 86.5%; in the assay with SN12C renal, 93.6%; in the assay with UO-31 renal, 93.5%; with TK-10 renal, 97.1%; in the assay with ACHN renal it was 115%. Moreover, the growth in the assay on CAKI-1 renal is 96.1%; in the assay on A498 renal it was 96.1%; in the assay with CCRF-CEM leukemia it was 40.6%; in the assay on MOLT-4 leukemia, 51.3%.
As to `Nc1c(Br)cc2c(c1Br)Cc1cc(Cl)ccc1-2`, the growth is 114% in the assay with SK-MEL-2 melanoma; 69.1% in the assay on EKVX NSCLC; 89.8% in the assay on SN12C renal; 77.6% in the assay with UO-31 renal; 130% in the assay with TK-10 renal; 81.3% with ACHN renal. In addition, the growth with CAKI-1 renal was 74.6%; in the assay on A498 renal, 121%; with CCRF-CEM leukemia, 94.2%; in the assay with MOLT-4 leukemia, 97.4%.
As for `CC(C)(C)[Si](C)(C)OC1[C@@H](CNC(N)=O)O[C@@H](n2cnc3c(NC(=O)Nc4ccccc4)ncnc32)[C@H]1O[Si](C)(C)C(C)(C)C` (stereo not given in full), the growth is 80.9% in the assay on SK-MEL-2 melanoma; 59.7% with EKVX NSCLC; -33.7% (active) in the assay on SN12C renal; 40.9% with UO-31 renal; 84.5% in the assay on TK-10 renal; 40.2% in the assay on ACHN renal. Further, the growth in the assay on CAKI-1 renal is 92.2%; in the assay with A498 renal, 81%; in the assay on CCRF-CEM leukemia, 47.9%; in the assay on MOLT-4 leukemia, 23.5%.
`C[C@@H]1CC2C3CCC4=CC(=O)C=C[C@]4(C)[C@@]3(Cl)[C@@H](O)C[C@]2(C)[C@@]1(OC(=O)c1ccco1)C(=O)CCl` (stereo not given in full): the growth was 76.6% in the assay on SK-MEL-2 melanoma; 61.5% in the assay with EKVX NSCLC; 35.4% in the assay with SN12C renal; 30.5% in the assay with UO-31 renal; 95.6% in the assay with TK-10 renal; 82.4% in the assay on ACHN renal. Also, the growth is 62.2% in the assay on CAKI-1 renal, 99% in the assay on A498 renal, 30% with CCRF-CEM leukemia and 31.5% with MOLT-4 leukemia.
Regarding `CN1C(=O)N(C)C2C1NN=c1s/c(=C\c3ccc(Br)cc3)c(=O)n12` (stereo not given), the growth with SK-MEL-2 melanoma is 52.7%; in the assay on EKVX NSCLC, 50%; with SN12C renal, 50.2%; in the assay on UO-31 renal, 53.4%; with TK-10 renal, 60.4%; in the assay on ACHN renal it was 43.2%. The growth in the assay with CAKI-1 renal was 38.6%; in the assay with A498 renal, 20.2%; in the assay with CCRF-CEM leukemia it was 10.3%; with MOLT-4 leukemia it was 40.3%.
On to `Nc1c(C(=O)Nc2cccc(Cl)c2)sc2nc3c(cc12)C(=O)CCC3`, for which the growth with SK-MEL-2 melanoma was 69.7%; in the assay on EKVX NSCLC it was 58.2%; with SN12C renal, 54.4%; in the assay with UO-31 renal it was 57.1%; in the assay with TK-10 renal, 65%; with ACHN renal, 54.2%. For the same compound, the growth was 40.3% with CAKI-1 renal, 49.3% in the assay with A498 renal, 13.5% in the assay on CCRF-CEM leukemia and 57.1% with MOLT-4 leukemia.
For the compound `CC1OC(n2c3ccccc3c3c4c(c5c6ccccc6[nH]c5c32)C(=O)N(CCN[C@H]2CCC[C@@H]2N)C4=O)CC(O)C1O` (stereo not given in full), the growth in the assay with SK-MEL-2 melanoma is 74.5%; in the assay on EKVX NSCLC it was 45.9%; with SN12C renal, 17.9%; in the assay on UO-31 renal it was 66.8%; in the assay on TK-10 renal, 52.8%; in the assay with ACHN renal, 45.6%. Further, the growth was 85.7% in the assay on CAKI-1 renal, 77.9% in the assay on A498 renal, 27.1% with CCRF-CEM leukemia and 7.62% (active) with MOLT-4 leukemia.
Consider `CCN(CC)Cc1cc(Nc2ccnc3ccc(OC)cc23)ccc1O`, for which the growth in the assay on SK-MEL-2 melanoma was 26.5%; with EKVX NSCLC it was 67.1%; with SN12C renal, 56.6%; in the assay on UO-31 renal, 2.04% (active); with TK-10 renal it was 49.6%; in the assay with ACHN renal, 35.1%. Further, the growth was 45.4% with CAKI-1 renal, 45.6% in the assay on A498 renal, 55.5% in the assay with CCRF-CEM leukemia and 29.7% in the assay on MOLT-4 leukemia.
As for `CC(CN1CCN(CC(C)Nc2ccnc3cc(Cl)ccc23)CC1)Nc1ccnc2cc(Cl)ccc12` (stereo not given), the growth in the assay on SK-MEL-2 melanoma is -37.9% (active); with EKVX NSCLC it was 67.3%; in the assay with SN12C renal it was 57.7%; in the assay with UO-31 renal, -49.5% (active); in the assay with TK-10 renal it was -48% (active); in the assay with ACHN renal it was 19.1%. For the same compound, the growth in the assay with CAKI-1 renal is 11.2%; in the assay on A498 renal, 84.7%; with CCRF-CEM leukemia, 5.14% (active); in the assay on MOLT-4 leukemia, 4.88% (active).
Take `CCOC(=O)Cn1c(-c2nonc2NC(=O)c2ccccc2F)nc2ccccc21`: the growth with SK-MEL-2 melanoma was 78%; in the assay on EKVX NSCLC, 71.1%; in the assay on SN12C renal it was 57.9%; with UO-31 renal, 54.5%; with TK-10 renal, 66.1%; in the assay with ACHN renal, 46.5%. The growth is 25% with CAKI-1 renal, 82.5% in the assay on A498 renal, 42.3% with CCRF-CEM leukemia and 25% in the assay with MOLT-4 leukemia.
As to `CC[C@]1(O)C[C@H]2CN(CCc3c([nH]c4ccccc34)C(C(=O)OC)(c3cc4c(cc3OC)N(C)[C@H]3[C@@](O)(C(=O)OC)[C@H](OC(C)=O)[C@]5(CC)[C@@H]6C[C@@H]6CN6CC[C@]43[C@@H]65)C2)C1` (stereo not given in full), the growth in the assay with SK-MEL-2 melanoma is 45.5%; in the assay with EKVX NSCLC, 35.2%; in the assay on SN12C renal, 22.2%; with UO-31 renal, 9.66% (active); in the assay on TK-10 renal, 52.7%; in the assay with ACHN renal it was 5.92% (active). Moreover, the growth with CAKI-1 renal is -13.2% (active); with A498 renal it was 16.6%; in the assay with CCRF-CEM leukemia, 4.35% (active); with MOLT-4 leukemia it was 3.74% (active).
Take `CCCCCCCCCCCCCCCCCC(=O)[O][Sn]([CH2]CCC)([CH2]CCC)[CH2]CCC`: the growth in the assay on SK-MEL-2 melanoma is -60.7% (active); with EKVX NSCLC, -40.1% (active); with SN12C renal it was -47.2% (active); in the assay on UO-31 renal it was -92.4% (active); in the assay on TK-10 renal, -93.6% (active); in the assay with ACHN renal, -96.8% (active). The growth is -86.5% (active) with CAKI-1 renal, -98% (active) with A498 renal, 1.06% (active) in the assay with CCRF-CEM leukemia and 4.55% (active) in the assay with MOLT-4 leukemia.
For `CC(C)c1ccc(-c2cnc3nonc3n2)cc1`, the growth in the assay with SK-MEL-2 melanoma is 76.4%; in the assay with EKVX NSCLC, 71.9%; with SN12C renal, 26.2%; in the assay on UO-31 renal, 41.3%; in the assay with TK-10 renal it was 47.5%; with ACHN renal it was 51.3%. For the same compound, the growth in the assay with CAKI-1 renal was 60.7%; in the assay on A498 renal, 61.8%; in the assay with CCRF-CEM leukemia, 1.81% (active); in the assay with MOLT-4 leukemia it was -12.1% (active).
As for `C=C(C)[C@@H]1CC[C@]2(C(=O)O)CC[C@]3(C)[C@H](CC[C@@H]4[C@@]5(C)C[C@@H](CC#Cc6ccc(C(C)=O)s6)[C@H](O)C(C)(C)[C@@H]5CC[C@]43C)[C@@H]12`, the growth with SK-MEL-2 melanoma was 51.9%; in the assay on EKVX NSCLC it was 53.2%; in the assay on SN12C renal it was 68%; in the assay on UO-31 renal it was 56.6%; in the assay on TK-10 renal, 49.6%; in the assay with ACHN renal, 47.9%. In addition, the growth was 40.7% with CAKI-1 renal, -3.73% (active) in the assay with A498 renal, 44.7% in the assay on CCRF-CEM leukemia and 32.5% in the assay on MOLT-4 leukemia.
Turning to `CCOCCNc1ccc(S(=O)(=O)c2ccc(N)cc2)cc1N`, the growth in the assay with SK-MEL-2 melanoma is 111%; with EKVX NSCLC it was 86.6%; in the assay on SN12C renal, 110%; in the assay with UO-31 renal, 90.8%; with TK-10 renal, 111%; with ACHN renal it was 106%. Also, the growth in the assay on CAKI-1 renal was 86.7%; with A498 renal it was 83.2%; in the assay with CCRF-CEM leukemia it was 96%; in the assay on MOLT-4 leukemia, 107%.
For the compound `O=C1Nc2ccccc2/C1=C\c1nc(C2CCN(S(=O)(=O)c3ccc(F)cc3)CC2)n2ccccc12`, the growth with SK-MEL-2 melanoma was 17.8%; in the assay on EKVX NSCLC it was 63.3%; in the assay on SN12C renal, 46%; with UO-31 renal, 68.2%; in the assay on TK-10 renal it was 60.1%; in the assay with ACHN renal, 55.6%. In addition, the growth in the assay with CAKI-1 renal was 57.8%; in the assay on A498 renal, 82.9%; in the assay with CCRF-CEM leukemia, 95.1%; in the assay on MOLT-4 leukemia, 100%.
As for `CNC(=O)c1c(NC(=O)c2cccc(C(F)(F)F)c2)sc2c1CCC(=O)C2`, the growth with SK-MEL-2 melanoma is -16.5% (active); in the assay with EKVX NSCLC, 4.31% (active); in the assay with SN12C renal it was 3.13% (active); in the assay with UO-31 renal, -94.3% (active); in the assay with TK-10 renal, 32.1%; in the assay with ACHN renal it was -66.9% (active). Besides, the growth was -22.5% (active) with CAKI-1 renal, -5.84% (active) in the assay on A498 renal, -0.844% (active) in the assay with CCRF-CEM leukemia and -7.92% (active) in the assay on MOLT-4 leukemia.
In the case of `N/C(=C\C(=O)n1nc(-c2ccccc2)cc1N)c1ccccc1`, the growth in the assay on SK-MEL-2 melanoma was -16.7% (active); in the assay on EKVX NSCLC, 69.5%; with SN12C renal it was 62.1%; in the assay with UO-31 renal it was 38.2%; in the assay on TK-10 renal, 101%; in the assay on ACHN renal, 63.7%. The growth in the assay with CAKI-1 renal was 65.3%; with A498 renal it was 67.8%; with CCRF-CEM leukemia, 40.1%; in the assay on MOLT-4 leukemia, 43%.
As for `COC(=O)OC1C(O[C@H]2C[C@H]3[C@@H]4CC=C5C[C@@H](O)CC[C@]5(C)[C@H]4CC[C@]3(C)[C@H]2[C@H](C)C(=O)CCC(C)C)OCC(O)C1OC1OCC(O)C(O)C1OC(=O)c1ccc(OC)cc1` (stereo not given in full), the growth was -46.1% (active) in the assay with SK-MEL-2 melanoma; 14.3% in the assay on EKVX NSCLC; 43.4% with SN12C renal; -40.4% (active) with UO-31 renal; 0.902% (active) with TK-10 renal; 31.6% in the assay on ACHN renal. Also, the growth in the assay with CAKI-1 renal was -16.6% (active); with A498 renal it was -74% (active); in the assay on CCRF-CEM leukemia, -25.9% (active); with MOLT-4 leukemia, -36.5% (active).
`CCN(CC)CC(=O)Nc1c(C)cc(C(=O)NN)cc1C`: the growth in the assay with SK-MEL-2 melanoma was 117%; in the assay with EKVX NSCLC, 102%; with SN12C renal it was 98.3%; in the assay with UO-31 renal it was 84.7%; in the assay with TK-10 renal, 102%; with ACHN renal, 107%. The growth was 95.8% with CAKI-1 renal, 99.7% in the assay with A498 renal, 114% with CCRF-CEM leukemia and 85.2% with MOLT-4 leukemia.
